Measurements reported in PubChem BioAssay AID1508600 (Functional Genomics Laboratory (NCATS/FGL), 2020).
The campaign covered roughly 53,000 sequences. About 3,700 (7%) were called active.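 How the source made its calls: active means gene knockdowns whose robust z-score for IL-1 alpha signal is at least 2 or at most -2, so actives lie on both sides; inactive means the rest.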 The entries come from a sample that favours actives as a whole.

Experiment: Components of the Cytosolic LPS Sensing Pathway: Gene Identification via Genome-wide siRNA Screen;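 further: robust z of the log signal after scaling to non-targeting control siRNA wells of the plate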
Settings: RAW264.7 macrophages, IL-1a HTRF, actives lie on both sides, screened at 100 nM (by protocol), cells primed 5 h with Pam3CSK4 first
In short: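 RAW264.7; siRNA 100 nM final, RNAiMAX, 48h 37 degrees C; Pam3CSK4 5 h; LipidA + TransIT-TKO 24 h; IL-1a HTRF; CellTiter-Glo viability; robust z vs negative-control median.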

Sequence | z-score
CCCAAUUUGGAGCUAUCAGTT against Cwh43 | -0.89 (inactive)
GCAAUAGCAUACCUACCAUTT against Desi2 | -0.228 (inactive)
CGCGGAGUUUCGAAGUGUCTT against Drd4 | 3.64 (active)
GGCUUUAGUUGUCUUUUAUTT against Cxcr1 | 0.609 (inactive)
GGCAUGUUCCUCAUAUGCCTT against Lrit1 | -2.01 (active)
GGACACAAAUGACAUCAACTT against Sirpa | 2.13 (active)
CCCACUCCUUCUAAAAGUUTT against Cyp3a13 | -0.909 (inactive)
GGACCACUCCAAGAGUUCUTT against Ncapd3 | 2.88 (active)
GGAAAGGAACAUAUUUGACTT against Gss | 0.0774 (inactive)
CGACCAGUCACAAUGGUUATT against Edil3 | 1.43 (inactive)
CGUUGUAUGCUAGUACUGATT against Olfr1501 | -1.17 (inactive)
GGCAUGUGGUUGAAGGCCUTT against Fank1 | -0.337 (inactive)
GGUCAAUCUUUGGAGUAUUTT against Stk39 | -0.129 (inactive)
GGAGAAUAAGCAAAUCCUUTT against Cfap20dc | -0.937 (inactive)
GGAUCAGCAACAGUCUCCATT against 1700029M20Rik | -2.01 (active)
GGUAAAAUCACGCAGUAAATT against Ppp1r3a | -0.56 (inactive)
GGAAUGUCGAAGAAAAUGCTT against Adam15 | -0.197 (inactive)
GGAGGAAUUCAUUAGAAACTT against Psmc1 | -2.04 (active)
GGUAAUGAGCAGAUGAAGCTT against Sgta | 0.622 (inactive)
GGCCCUUGUUUAAAGCCAUTT against Asns | 0.0954 (inactive)
GAAUGAACUGCUGAAAAAGTT against Klra16 | 0.462 (inactive)
GGUUCCUGGAUGGUUCCUATT against Vtcn1 | 1.45 (inactive)

Sequence | z-score
GGCUCCAACAUAGAAAUGATT against Tpbpa | 0.38 (inactive)
GGUCAGCGAACCACGAUAATT against Olfr314 | -0.792 (inactive)
GGAAUGGAGUUUGGUUUUGTT against Extl1 | 2.67 (active)
GGACAUGAAAGUUGACCUGTT against Mrps31 | 0.465 (inactive)
GCUACCAUCUGCUAAUACATT against Smg1 | 3.65 (active)
GCGUAAUUCCAGCAGAUGUTT against Mepe | 1.74 (inactive)
GGGAAGUUGUCUGACUAUUTT against Cyc1 | 0.225 (inactive)
GGCUGGUGUAAUCGAAACATT against Ttc39c | 0.0501 (inactive)
GGAUUUAAGUGCCCGGUAUTT against Znrf2 | 1.34 (inactive)
GGACCUGAACAAUAAGGUUTT against Tagap | -1.78 (inactive)
GCAGGAAUUCUUGAAUUAUTT against Ly75 | 2.66 (active)
GGCUUUUAACACCUUCAUUTT against Clptm1l | 0.495 (inactive)
GGUUCGACUUUCUUUGCCATT against Ola1 | -0.614 (inactive)
GGGUUCAAAACUAUGGAUATT against Stk26 | 0.575 (inactive)
GCAACUUAAAGGCAUCUCCTT against Sntn | 1.53 (inactive)
CCCAAAAACGUGACAUCUUTT against Inppl1 | 0.901 (inactive)
GGGAAGAAAGGAUGGGAAATT against Fev | 0.355 (inactive)
GGCUUUCACCUUAAUUGAUTT against Fntb | -0.296 (inactive)
GGCAUUGAAUUACUUACAUTT against Slk | 2.46 (active)
GGAAAGAUCUACGAGAUCUTT against Unc5a | 1.04 (inactive)
GGUCUUCUGAAGAUGGCGUTT against Pja2 | 1.39 (inactive)
GGAGAAGAAGAACAGGACATT against Rnf186 | 2.35 (active)

Sequence | z-score
CCCUGUGAAAGUGUCAUAUTT against Pigq | 1.28 (inactive)
GGUGACAAUAAAUUUGGAUTT against Tmem143 | 1.09 (inactive)
GGUGAAAUCCAUUAAAGAATT against Fth1 | -2.06 (active)
CGGAUUUCAUGGCUCAAGATT against Gfm2 | -0.123 (inactive)
GCAGAGAGAUACAUUAAAGTT against Adam10 | 1.16 (inactive)
GGAAAGUGGACACCUUCCATT against Vezt | 1.2 (inactive)
GGCACAUGGAAUCUUUGAGTT against Edc3 | -1.65 (inactive)
GGAUGCUCAUGGACCUUUGTT against Olfr1122 | 0.931 (inactive)
GGCACCAUCUAUUAUUUUCTT against Psmc3 | -2.45 (active)
CCUCUGUCUGCUAAUAAGATT against R3hdm4 | 1.01 (inactive)
GCAUCACUUACAGAUAGACTT against Olfr305 | -1.21 (inactive)
GGGCCAGAAGAAGAGUCGATT against Mllt6 | -0.304 (inactive)
GCUCUCCAUUACGUGCUUGTT against Rrp9 | 1.39 (inactive)
UGGAAGCCUUAUGCCGUCUTT against Gpr31b | 0.895 (inactive)
GGAAAUGACAAGUAUGAAGTT against Gria4 | -1.33 (inactive)
GGAUCCUCGGGAGUACAUGTT against Crybg3 | 0.287 (inactive)
CCGGAGCACCAUUAAGGUUTT against Nudt11 | 4.75 (active)
GGACUGGAAGAAUUUUUUGTT against Mrpl47 | 0.293 (inactive)
GACAUACAAUCUCCUACAUTT against Olfr478 | 0.818 (inactive)
GGAAUUGAGACCCAAUAUUTT against Cnot7 | -0.353 (inactive)
GGAGUAGCAAAGAACUGCUTT against Arpc4 | -0.762 (inactive)
GGGAAUAUUCAGUUGACAATT against Iigp1 | -1.14 (inactive)

Sequence | z-score
CCGUUUAUUUAUCAGCUGGTT against Spsb4 | -1.18 (inactive)
GGAAGUUCGUGGAAGGCAATT against Pck1 | 0.188 (inactive)
GUAUGGAUGUGGAAGCCUCTT against Olfr1417 | -0.77 (inactive)
GGCUGUUCGGGUGACUAUUTT against Il17re | -2.83 (active)
GGACAUGGAGAAAAAGUACTT against Styk1 | 0.547 (inactive)
GAUCUUCCUGACAGUGGUGTT against Psors1c2 | -0.15 (inactive)
GGUGUAUGCGUCACUAGAATT against Rxra | 0.0162 (inactive)
GCUUAUAUGGCCUGAGAGATT against Tmem199 | -0.74 (inactive)
CCUUUGGUAAUCUCCAAAATT against Amph | 0.862 (inactive)
GGACCAGAAACGCAUGCUUTT against Maml3 | -0.762 (inactive)
GGCCGAAUCACAGAAACUCTT against Mrps18a | 1.87 (inactive)
GGAGAGUGAUGAACAGAUGTT against Pctp | 2.21 (active)
CCCACAUAAAUAAGUUGGUTT against Olfr996 | -1.02 (inactive)
GGUCCAUCAGGAAAAUCAATT against Obox6 | 0.0445 (inactive)
GGAACGAAGUCUGAAACACTT against A730018C14Rik | -1.89 (inactive)
GGAGUUUGUCUUCUCUUUCTT against Foxf1 | 0.0377 (inactive)
GGCAUCCAUGUGCUCUUUCTT against Tex13a | -2.49 (active)
GGGAUAACCAGUGAAUUUATT against Pcdhb15 | 2.23 (active)
GCCUCCUAGUAUUUACAUGTT against Ube2j2 | 0.8 (inactive)
GGAUCCUCUUGAUCAAGCUTT against Vps53 | -0.891 (inactive)
GGUCUUGCUAUUUGUGAUATT against Olfr1294 | 0.617 (inactive)
GCCUUAUCCAUAUCGACUATT against Arrdc1 | 0.831 (inactive)

Sequence | z-score
GGCUGAAAAUGGGAAGCUUTT against Gm5069 | 0.0536 (inactive)
GCAUUACUUUAAGCCAUAUTT against Rbl1 | 3.57 (active)
GGAAUUUGUCAACCGGACCTT against St6galnac6 | 3.31 (active)
GGAUGAAUUCAUUGAAGAATT against Btk | 0.321 (inactive)
GCAACAAUCUAACCUCAGATT against Mela | -2.3 (active)
GGAAGUGAGAUGUCACUGATT against Ssc5d | 0.841 (inactive)
GCACCUCAAAAGAAUUCAUTT against Septin10 | 1.42 (inactive)
GGUGGUGAGAUAGAGAAAUTT against C1qc | -0.115 (inactive)
GGGAUGAGUACAAGAAAAATT against Nsun3 | -0.927 (inactive)
GGCUAUCUCGUAUUCUGAUTT against Olfr985 | -1.62 (inactive)
GGGACAAGGACUUUAAAAATT against Scamp2 | 0.566 (inactive)
GGUGACAAAGGUGUUAGAATT against Itpkc | -0.252 (inactive)
GGUGGAAGCACUCAAUAAGTT against Pik3cb | -1.24 (inactive)
GGAAGAACGACAAGAACAUTT against Tgfbr2 | 1.02 (inactive)
GCAGGAGUCAAAUUUUCUATT against Nemp1 | -0.795 (inactive)
GGAAUUCAGCUUUGUGCAATT against Asl | 0.764 (inactive)
GGUUCAUGAAUGACAAACUTT against Sult4a1 | 0.383 (inactive)
GGUUCCAAGUCAAAGAGUUTT against Foxl1 | -0.47 (inactive)
GGAUUCAUAAAAGAAGCAATT against Zfp90 | 0.8 (inactive)
GCGAGCCAAGUUUGAACUUTT against Elovl6 | 1.42 (inactive)
